RECQ1 helicase: blocks DNA unwinding by human RECQ1; RECQ1 DNA unwinding, red fluorescence kinetic read; Potency, µM (top dose mostly 57.3 µM), for inactives: top-dose activity, negative = inhibition, actives largely listed as inhibitors; actives 0.54% (n = 240,000); P46063; AID 2549;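 further: plate controls were vehicle for no effect and no enzyme for full effect; nearly all actives have a fitted effect of over 30% in size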
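RECQ1T1 50 nM; forked duplex (20 bp + 30-nt ss tails) 200 nM, ATP 2 mM final; pH 8.0, 2 mM MgCl2, 2.5 ug/ml poly(dI-dC); 15 min compound preincubation; discontinuous kinetic read over 2 h at RT.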
APEX1 inh: inhibitors of human APE1 endonuclease; recombinant APE1, TAMRA/BHQ-2 abasic DNA cleavage fluorescence; Potency, µM (series often up to 65.8 µM), for inactives: top-dose activity change, negative = inhibition, hits mostly inhibitors; actives 0.35% (n = 350,000); AID 2517;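 further: plate controls were vehicle for no effect and reference inhibitor for full effect; nearly all actives have a fitted effect of over 55% in size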
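Measures dequenching upon AP-site incision of a 5'-TAMRA/3'-BHQ-2 THF-containing duplex, 50 nM; human APE1 0.75 nM after 15 min room-temperature exposure to compound; kinetic three-point read at one-minute spacing.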
BLM inh: inhibitors of human Bloom syndrome helicase BLM; actives 0.2% (n = 350,000); P54132; recombinant BLM DNA unwinding, fluorescence dequenching; Potency, µM (highest dose often 56.1 µM), for inactives: at the highest dose activity change, negative = inhibition, most hits filed as inhibitors;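 further: plate controls were vehicle for no effect and no enzyme for full effect; nearly all actives have a fitted effect of over 35% in size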
L3MBTL1 inh: blocks human L3MBTL1 | Q9Y468 | AlphaScreen L3MBTL1–H3K9me1 peptide binding | Potency, µM (top dose mostly 57.1 µM), without a hit: at the highest dose activity, negative = inhibition, actives largely listed as inhibitors | actives 0.66% (n = 230,000) | AID 485360; further: nearly all actives have a fitted effect of over 60% in size
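AlphaScreen assay: L3MBTL1 (50 nM final) was preincubated 30 min at room temperature with biotinylated H3(1-15)K9me1 peptide (75 nM final), then 30 min with library compounds; streptavidin donor and nickel chelate acceptor beads (10 ug/mL final) added, 30 min dark.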
JMJD2E inh: JMJD2E (human) inhibition; JMJD2E catalytic domain, FDH-coupled NADH fluorescence (FDH is formaldehyde dehydrogenase); Potency, µM (highest dose often 57.1 µM), without a hit: at the highest dose activity change, negative = inhibition, actives largely listed as inhibitors; actives 1.6% (n = 230,000); AID 2147; B2RXH2; active means well fitted inhibition curve with a large enough effect, not every such curve was filed as active; inconclusive means small, poorly fitted or top-dose-only effect, or another doubt; inactive means no such curve, though single readings can be large or run the other way;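 further: 0% = wells with enzyme and -100% = buffer wells without enzyme; nearly all actives have a fitted effect of over 50% in size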
Target sequence (B2RXH2 1-337 limits assumed): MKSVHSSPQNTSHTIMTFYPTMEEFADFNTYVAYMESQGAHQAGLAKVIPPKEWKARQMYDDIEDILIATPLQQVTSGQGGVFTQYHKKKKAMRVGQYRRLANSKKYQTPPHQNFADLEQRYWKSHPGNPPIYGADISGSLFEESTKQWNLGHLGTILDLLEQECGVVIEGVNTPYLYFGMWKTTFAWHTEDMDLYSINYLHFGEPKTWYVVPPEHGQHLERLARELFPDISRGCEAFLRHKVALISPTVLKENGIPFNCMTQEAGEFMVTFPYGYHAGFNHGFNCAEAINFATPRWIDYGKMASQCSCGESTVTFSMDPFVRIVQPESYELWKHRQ
Active calls of the source: *; i = inactive; u = inconclusive; x = no result given; ! = not active in a repeat; [ ] = another dose, or the depositor's remark. The sample as a whole holds a higher share of hits than the screen did. Unless noted, the call rests on the fitted dose curve; in most records, active means well fitted curve in the direction sought with a large enough effect; inconclusive means small, poorly fitted or top-dose-only effect, or another doubt; inactive means no such curve, though single readings can be large; an effect the other way counts as inactive or inconclusive. Unless noted, on the % scale 0 is the no-effect control and ±100 the full control effect; potency means the concentration at half of the fitted maximal effect.

SMILES | RECQ1 helicase | APEX1 inh | BLM inh | L3MBTL1 inh | JMJD2E inh
N=C1/C(=C\c2ccc(-c3ccc(C(=O)O)cc3)o2)C(=O)N=C2SC=C(c3ccccc3)N12 | u | -12% | 5% | x | u
O=C(NC(=S)Nc1ccc2oc(-c3cccnc3)nc2c1)c1cccc(Cl)c1 | -8% | -3% | -2% | 6% | -2%
COc1ccccc1N(CC(=O)NCc1ccco1)S(=O)(=O)c1ccc(C)cc1 | x | 21µM* | -30% | x | x
COc1ccc2ccccc2c1/C=N/NC(=S)Nc1cc(S(=O)(=O)N2CCOCC2)ccc1N1CCOCC1 | 3% | -3% | -8% | -1% | u
CCOC(=O)CCCCC(=O)c1[nH]c(=O)[nH]c1CSc1nc(C)cc(=O)[nH]1 | i | -3% | -3% | 7.9µM* | 11%
COC(=O)C(N)Cc1ccc(O)c(O)c1 (centres undefined) | -16% | u | -4% | x | 14µM*
CN1CCN(Cc2c(O)ccc3cc(Br)ccc23)CC1 | -13% | -3% | -15% | -26% | u
NS(=O)(=O)c1ccc(NC(=O)c2ccc(COc3ccccc3)o2)cc1 | -5% | 6% | -5% | -13% | 8%
CCOC(=O)C1(Cc2cccc(OC)c2)CCN(Cc2ccc3c(c2)OCCO3)CC1 | i | -1% | -1% | -18% | 12%
N[C@@H]1CCN(O)C1=O | -2% | 3.5µM*! | -11% | x | -15%
COc1ccc(NC(=O)NNC(=O)c2ccc(Cl)cc2Cl)cc1OC | -6% | -2% | -5% | 17% | -2%
Fc1cccc(Cl)c1C1Nc2cccc3cccc(c23)N1 | x | 4% | -6% | x | x
O=C(Nc1cccc(C(F)(F)F)c1)c1ccc2nc(-c3ccco3)c(-c3ccco3)nc2c1 | i | 14% | u | x | 14µM*
COc1cccc(Cn2ncc3c4sc(B(O)O)cc4n(C)c3c2=O)c1 | x | 9.5µM* | x | 2% | x
Cc1cc(=O)[nH]c(N/N=C/c2ccccn2)n1 | -10% | 7% | 4% | u | -1%
CSc1nc2ccc3nc(NC(=O)C4COc5ccccc5O4)sc3c2s1 (centres undefined) | i | u | -5% | -2% | u
Cc1ccc(O)c(N=Cc2sc3ccccc3c2Cl)c1 | -5% | 17% | -3% | 0% | 25µM*
Nc1n[nH]c(=S)n1/N=C1/C(=O)Nc2ccccc21 | 2% | 2% | -4% | 7% | 7.1µM*
CC1(OC(=O)CCc2ccccc2)C(=O)C=C2C=C(c3ccc(C#N)cc3)N(c3ccccc3)C=C2C1=O (centres undefined) | -5%[11.5 µM] | -3%[12.4 µM] | -1%[12.4 µM] | x | 11µM*
COc1ccc(CNC(=O)C2CCCCN2S(=O)(=O)c2ccc(F)cc2)cc1 (centres undefined) | x | x | 3% | x | x
Cc1cc(C)n(CCC(=O)N/N=C/c2ccc(O)cc2O)n1 | -11% | 2% | -8% | 20% | 14µM*
CCCCOC(=O)CSC1=C(C#N)C(c2ccccc2OCC)C(C#N)C(=O)N1 (centres undefined) | -21% | -6% | -2% | -5% | -2%
Cc1ccc(S(=O)(=O)c2nc(NC3CCS(=O)(=O)C3)sc2Cl)cc1 (centres undefined) | -13% | -3% | -10% | x | 0%
CN1CCN(Cc2cc(COCc3ccccc3)c3cccnc3c2O)CC1 | -4% | -1% | -10% | 14µM* | 8.9µM*
c1ccc(-c2cn(C[C@H]3CC[C@H](Cn4cc(-c5ccccn5)nn4)O3)nn2)nc1 | x | 0% | 0% | 0.28µM* | x
SMILES | RECQ1 helicase | APEX1 inh | BLM inh | L3MBTL1 inh | JMJD2E inh
COCc1cc(C)nc(OCC(=O)N/N=C/c2ccc(O)cc2O)c1C#N | -4% | 1% | -6% | x | 25µM*
C=CCn1c(COc2ccccc2)nnc1SCC(=O)N/N=C/c1cc(Cl)ccc1O | i | 0% | -8% | x | 28µM*
COC(=O)CN1C(=O)S/C(=C/c2ccc(N3CCCCC3)o2)C1=O | -19% | -3% | -17% | -24% | u
C=CCn1c(CNc2ccccc2)nnc1SCC(=O)N/N=C/c1ccc(O)cc1O | -5% | 1% | -2% | -9% | 22µM*
COc1ccc(/C=C/c2ccncc2)c2ccccc12 | i | 17% | -10% | x | -9%
Cc1ccc(S(=O)(=O)Nc2ccc(O)c3ncccc23)cc1 | -3% | -7% | -2% | x | 25µM*
COc1cc2c3nnc(-c4ccccc4)c-3cn(Cc3ccccc3F)c2cc1OC | i | -8% | 5% | x | 3.5µM*
C/C(=N\NC(=O)CN(c1ccccc1)S(C)(=O)=O)c1ccccc1O | -9% | 14% | -2% | 4% | 18µM*

Bioassay records: PubChem BioAssay, National Center for Advancing Translational Sciences (NCATS)
